Reference: PubChem BioAssay AID623923 (Vanderbilt Specialized Chemistry Center, 2012)
Active and inactive are the calls of the source. No rule for the calls is given here.

Experiment: PubChem AID 623923
Details: Ricerca radioligand binding panel, % inhibition, at 10 µM, stronger effect = higher value

COc1ccc(C)c2sc(NC(=O)c3ccncc3)nc12
inhibition (5-HT2B binding): 70% | inhibition (DAT transporter binding): 13% | inhibition (GABA-A muscimol site binding): 47% | inhibition (NET transporter binding): 18% | inhibition (PAF receptor binding): 34% | inhibition (adenosine A2A binding): 100% | inhibition (adenosine A3 binding): 99% | inhibition of radioligand binding, adenosine A1: 91% (active) | inhibition (hERG binding): 13% | inhibition (muscarinic M1 binding): -3% | inhibition (muscarinic M2 binding): -2% | inhibition (muscarinic M3 binding): 3% | inhibition (sigma 1 binding): 39%
